Screening data deposited in PubChem by National Center for Advancing Translational Sciences (NCATS).
An excerpt weighted towards active compounds, which were near 6.9% of everything screened.
Giardia killer – kills Giardia lamblia; Giardia lamblia trophozoite viability; activity change, % at 7.66 µM, hits read low; 340,000 tested, 0.15% active; in the data active = activity change below about -80%; inconclusive = between about -30% and that limit;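 note: parasites exposed to compound for two days anaerobically before the ATP read; % is set by controls: 0 for no effect and ±100 for the full control effect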
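Each well holds 100 Giardia trophozoites and compound. After two days (48 hrs) at 37 deg C in anaerobic conditions, ATP is quantified by luminescence.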
Vif-APOBEC3G blk – inhibitors of Vif-APOBEC3G interaction; Q9HC16; Potency, µM (titrated, usually from 46.1 µM), inactives show at the top dose activity, negative = active, most hits filed as inhibitors; HeLa A3G-eYFP + Vif (tagged APOBEC3G with the HIV-1 protein that degrades it), YFP fluorescence, overnight; 410,000 tested, 0.076% active; note: potency is the fitted concentration of half-maximal effect; % is set by controls: 0 for no effect and ±100 for the full control effect; nearly all actives have a fitted effect of over 60% in size
Target sequence (Q9HC16 whole entry, looked up): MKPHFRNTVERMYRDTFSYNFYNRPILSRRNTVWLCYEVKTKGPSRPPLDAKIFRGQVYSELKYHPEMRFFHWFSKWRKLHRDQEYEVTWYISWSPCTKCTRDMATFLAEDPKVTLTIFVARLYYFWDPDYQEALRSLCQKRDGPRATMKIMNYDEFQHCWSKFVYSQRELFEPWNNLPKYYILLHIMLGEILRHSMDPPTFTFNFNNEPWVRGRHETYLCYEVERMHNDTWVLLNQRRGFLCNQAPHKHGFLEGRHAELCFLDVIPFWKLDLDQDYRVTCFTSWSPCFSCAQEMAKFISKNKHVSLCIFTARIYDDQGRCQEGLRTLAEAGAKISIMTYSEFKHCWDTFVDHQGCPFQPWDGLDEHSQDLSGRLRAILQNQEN
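HeLa cells stably expressing Vif and C-terminally eYFP-tagged A3G, seeded overnight at 37 deg C, then exposed to compound by pintool overnight at 37 deg C. Rise in yellow fluorescence (Ex 488/Em 500-530, Acumen) marks blocked Vif-driven A3G degradation.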
MCF10A rerep – DNA re-replication induction in MCF 10a cells; 350,000 tested, 2.9% active; Potency, µM (doses to about 46.1 µM), inactives show top-dose activity, positive = re-replication, most hits filed as activators; MCF 10A DNA re-replication, Hoechst nuclear intensity, 48 h; note: potency is the fitted concentration of half-maximal effect; % of control where 0% means no effect; nearly all actives have a fitted effect of over 50% in size
SW480 rereplic – inducers of DNA re-replication in SW480 colon cancer cells | SW480 DNA re-replication, Hoechst DNA content imaging, 48 h | Potency, µM (doses to about 46.1 µM), for inactives: at the highest dose re-replication activation, most hits filed as activators | 340,000 tested, 1.8% active | AID 624297; note: potency is the fitted concentration of half-maximal effect; % of control where 0% means no effect; nearly all actives have a fitted effect of over 55% in size
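Cells (250 per well) received 23 nL compound or DMSO by pin tool and were kept 48 hr at 37 C, 5% CO2. Nuclei were then stained with Hoechst for 40 min and scanned for DNA content.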
IL1B secr inh – blocks inflammasome-driven IL-1 beta release; THP-1 LPS/ATP IL-1B secretion, AlphaLISA, 16 h; active compounds read low; activity change, % at 57.5 µM; 360,000 tested, 4.7% active; AID 743279; in the data active = activity change below about -50%; inconclusive = mostly about -30% to -49%; note: % is set by controls: 0 for no effect and ±100 for the full control effect
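THP-1 cells pretreated 1 hr with compounds (up to 57.5 uM final), then stimulated with LPS (250 ng/mL final) plus ATP (1.25 mM final); secreted IL-1B measured by AlphaLISA after 16 hr, decreased signal indicating inhibition.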
Vif-APOBEC3F blk – blocks the Vif interaction with APOBEC3F; 390,000 tested, 0.2% active; AID 602313; HeLa A3F-eYFP + Vif (tagged APOBEC3F with the HIV-1 protein that degrades it), YFP fluorescence increase; Potency, µM (doses to about 46.1 µM), for the others: at the top dose activity, negative = active; note: potency is the fitted concentration of half-maximal effect; % of control where 0% means no effect; nearly all actives have a fitted effect of over 65% in size
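HeLa cells stably expressing A3F-eYFP plus Vif, plated and incubated overnight at 37 deg C, then exposed to compounds overnight at 37 deg C. Blocked degradation read as raised yellow fluorescence (Ex 488/Em 500-530).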
Starred values were filed as active, the others as inactive; ? = inconclusive; nt = not tested or not shown. Unless noted, calls come from the whole dose curve; as a rule, active = well fitted curve in the direction sought with a large enough effect; inconclusive = small, poorly fitted or top-dose-only effect, or another doubt; inactive = no such curve, though single readings can be large; an effect the other way counts as inactive or inconclusive.

SMILES	Giardia killer	Vif-APOBEC3G blk	MCF10A rerep	SW480 rereplic	IL1B secr inh	Vif-APOBEC3F blk
COCCNc1nc2nonc2nc1N(C)Cc1cccc2cnccc12	-1	0%	-2%	4.6µM*	21	-4%
Cc1cccc(C)c1Nc1c(-c2ccsc2)nc2cccc(C)n12	nt	0%	nt	nt	nt	-1%
Cc1ccc(/C=C2\SC(=S)N(CCC(=O)N3CCCCC3)C2=O)cc1	9	-4%	1%	-4%	-9	4%
O=[N+]([O-])c1cnccc1-n1nnc2ccccc21	nt	nt	nt	nt	-116*	nt
S=C(NCc1ccco1)Nc1cc(Cl)c(Cl)cc1Cl	-2	-6%	?	-5%	-52*	-4%
Cc1cc(Br)ccc1NC(=O)CCSc1ccccc1	4	-9%	-8%	-1%	-4	1%
COc1ccc2nc(NCc3ccccc3)[nH]c2c1	-1	?	18µM*	15µM*	-102*	-10%
Cc1ccc(C)c(Cn2c3ccccc3c3cnn(CC(=O)NC4CCCCCC4)c(=O)c32)c1	nt	-1%	nt	nt	nt	2%
CCN1C(=O)c2ccccc2S(=O)c2ccc(C(=O)N3CCN(c4cc(Cl)ccc4C)CC3)cc21 (stereo not given)	nt	-8%	nt	nt	nt	-2%
CN1CCN(C2=C(Cl)C(=O)c3ccccc3C2=O)CC1	12	?	4.1µM*	5.2µM*	-104*	?
Cc1ccc(-c2csc(N(CCCN(C)C)C(=O)c3ccco3)n2)cc1	-9	2%	?	?	-77*	-1%
COc1cccc(-n2cnc3c(sc4nc(N5CCOCC5)c5c(c43)CCCC5)c2=O)c1	17	-1%	-2%	-5%	-54*	-8%
CC(=O)/C=C/c1ccccc1Oc1c(F)c(F)nc(F)c1F	26	-33%	23µM*	18µM*	-27	2%
Nc1nnc(SCC(=O)Nc2sc3c(c2C(=O)c2ccccc2)CCCC3)s1	-25	0%	-1%	0%	-3	1%
Cc1nc(N/N=C/c2ccc(O)cc2)c2cnn(-c3ccccc3)c2n1	-12	-2%	?	-26%	-74*	-13%
COC(=O)[C@]12CCCCC=C1N(Cc1ccc3c(c1)OCO3)C(=O)[C@H](CC(=O)NCC1CCCCC1)C2	nt	nt	nt	nt	-29	nt
Cc1oc(-c2ccc(C(=O)NCc3cccc(F)c3)cc2)nc1COc1ccccc1	nt	-2%	nt	nt	nt	0%
O=C(NCC1CCN(Cc2ccc(Cl)cc2)CC1)C1CCCN(c2ncnc3c2nc2n3CCCCC2)C1 (stereo not given)	6	5%	-1%	4%	-61*	7%
COc1ccc(-c2csc(NC(C)=O)n2)cc1OC	4	-7%	0%	-19%	?	5%
CC1CCCCC1NC(=O)NC(=O)CCl (stereo not given)	-16	-8%	?	6.5µM*	-96*	4%
O=C1CCCc2cc3c(ccc4ccccc43)cc21	-6	-1%	18µM*	2%	9	-3%
CC1CCC(Nc2nc3c(-c4cccc(C(F)(F)F)c4)nnn3c3ccccc23)CC1 (stereo not given)	nt	1%	nt	nt	nt	-6%
O=C(Nc1ccc2c(c1)nc1n2CCN(Cc2ccccc2)C1)c1cccs1	-7	0%	12%	-16%	-94*	5%
COc1cccc(CNc2nc(Cl)nc3nc[nH]c23)c1	-4	-2%	nt	nt	nt	nt
Cc1ccc(S(=O)(=O)c2cn(CC(=O)Nc3ccc4c(c3)OCO4)c3ccc(C)cc3c2=O)cc1	nt	-3%	nt	nt	nt	-7%
SMILES	Giardia killer	Vif-APOBEC3G blk	MCF10A rerep	SW480 rereplic	IL1B secr inh	Vif-APOBEC3F blk
Cc1nn(C)cc1/C=N/NC(=S)Nc1ccccc1	6	-1%	12%	1.6µM*	28	6%
COc1cc2c(C(=O)N3CCN(c4ccc(C)cc4)C(C)C3)cn(CC(C)C)c(=O)c2cc1OC (stereo not given)	nt	1%	nt	nt	nt	-4%
CO/N=C(/C(=O)N[C@@H]1C(=O)N2C(C(=O)O)=C(CSc3cnns3)CS[C@H]12)c1csc(N)n1	nt	nt	0%	-5%	nt	nt
Nc1ncnc(Nc2ccccc2)n1	19	3%	0%	-45%	14	3%
O=C(CNC(=S)NC(=O)c1ccc(Br)o1)c1ccccc1	-1	-25%	6.5µM*	21µM*	0	-32%
CC[n+]1c(/C=C/Nc2ccccc2)oc2ccccc21	5	7.9µM*	?	?	-27	11µM*
CC(=O)c1cccc(NS(=O)(=O)c2ccc(N/C=C/C(=O)c3ccc(F)cc3)cc2)c1	8	0%	?	?	-76*	9%
CCOC(=O)C1=C(C)Nc2ccccc2N/C1=N\S(=O)(=O)c1ccc(Cl)cc1	-11	-6%	8%	-20%	49	-13%
Cc1ccc(-c2csc(N(CCCN3CCOCC3)C(=O)c3ccco3)n2)cc1	-1	-8%	3%	0%	-53*	0%
O=C(CN1C(=O)COc2ccc(S(=O)(=O)N3CCOCC3)cc21)N1CCN(c2ccccc2F)CC1	nt	2%	nt	nt	nt	-3%
CCOC(=O)C1(CCc2ccccc2)CCN(C(=O)c2cccc(C)n2)CC1	-15	3%	1%	10%	26	-1%
CCN(CC)CCn1c2c(c(SCC(=O)Nc3ccc(C)c(F)c3)nc1=O)CCCC2	-1	1%	0%	-11%	?	-19%
N#CCCn1cc(/C=N/O)c(-c2ccc(-c3ccccc3)cc2)n1	-4	-24%	13µM*	?	-19	3%
COc1ccc(Br)cc1CN1C(=O)c2ccccc2C1C(=O)NC1CCCCCC1 (stereo not given)	nt	-3%	nt	nt	nt	-7%
Cc1c(Cl)cccc1NC(=O)CCn1cnnn1	nt	0%	nt	nt	nt	-3%
Cc1cc(C)cc(NC(=S)N2CCN(c3ncc(C(F)(F)F)cc3Cl)CC2)c1	12	0%	?	?	7	-5%
Cc1cccc(C)c1NC(=O)CN(C)C(=O)c1ccccc1Cc1ccccc1	7	1%	7%	9%	1	4%
COCCCNC(=O)c1ccc2c3c(onc13)-c1ccccc1C2=O	-29	6%	?	2%	-98*	-1%
O=C(CSc1ccc2nnc(CCNS(=O)(=O)c3ccccc3)n2n1)Nc1ccccc1C(F)(F)F	nt	-4%	nt	nt	nt	0%
COc1ccc(NS(=O)(=O)c2cc([N+](=O)[O-])ccc2N/N=C\c2c(C)[nH]c3ccccc23)cc1	-12	-15%	9.2µM*	4%	-1	?
CCOC(=O)c1c(-c2ccccc2)oc2ccc(O)c(CN3CCN(C)CC3)c12	12	0%	23µM*	15%	nt	12%
